From PubChem BioAssay
The list is not random: actives were taken first. Their share in the collection is about 6.2%.
KB-V1 cytotox: qHTS assay for MDR1-selective chemotherapeutics: Primary screen using the drug-selected MDR subline cells KB-V1. hit rate 3.4% among 400,000. KB-V1 MDR cells viability, CellTiter-Glo, 72 h. AID 1347076, 2019. Potency, µM (titrated, usually from 46.1 µM), most hits filed as cytotoxic; note: % is set by controls: 0 for no effect and ±100 for the full control effect; nearly all actives have a fitted effect of over 60% in size
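Cells of the MDR subline KB-V1 are plated, dosed with compound at multiple concentrations, and incubated 72 h at 37 degrees C; CellTiter-Glo is then added and luminescence read after 10 min.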
KB-3-1 cytotox: qHTS assay for MDR1-selective chemotherapeutics: Primary screen using the parental adenocarcinoma cell KB-3-1; KB-3-1 viability, CellTiter-Glo ATP luminescence, 72 h; Potency, µM (highest dose often 46.1 µM), most hits filed as cytotoxic; hit rate 1.4% among 400,000; note: % is set by controls: 0 for no effect and ±100 for the full control effect; nearly all actives have a fitted effect of over 60% in size
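Viability of parental KB-3-1 cells, measured by CellTiter-Glo luminescence, followed a 72 h incubation at 37 °C with pinned compounds in phenol-red-free DMEM containing 10% FBS.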
HT1080 IDH1KD tx: qHTS for induction of synthetic lethality in tumor cells producing 2HG: qHTS for the HT-1080-IDH1KD cell line; HT-1080 IDH1 knockdown viability, ATP luminescence, 48 h; Potency, µM (titrated, usually from 46.1 µM), without a hit: at the highest dose activity, negative = toxicity, actives largely listed as cytotoxic; hit rate 2% among 360,000; AID 686971, 2013;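 note: 0% = DMSO wells and -100% = cell-free medium wells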
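% activity derives from luminescence (CellTiter-Glo), normalised to DMSO and no-cell wells. HT-1080-IDH1KD cells, 750/well, had 48 h compound exposure at 37 °C.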
HT1080-NT tox: qHTS for induction of synthetic lethality in tumor cells producing 2HG: qHTS for the HT-1080-NT fibrosarcoma cell line | Potency, µM (highest dose often 46.1 µM), for inactives: at the top dose activity, negative = less viability, hits mostly cytotoxic | HT-1080-NT fibrosarcoma viability, CellTiter-Glo ATP luminescence, 48 h | hit rate 1.6% among 360,000;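 note: NT is the 2HG producing partner of a matched IDH1 knockdown line; 0% = DMSO-treated cells and -100% = media-only wells without cells; nearly all actives have a fitted effect of over 55% in size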
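HT-1080-NT; 750 cells/well; 5% FBS RPMI; 48 h compound, 37 degrees C; CellTiter-Glo luminescence; curve fitting and curve-class assignment.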
ATXN viability: Viability Counterscreen for Primary qHTS for Inhibitors of ATXN expression. hit rate 0.49% among 400,000. Potency, µM (top dose mostly 56.7 µM), usual class: cytotoxic. S2 cells (HEK-293 line with an ATXN2-luciferase reporter) viability, CellTiter-Fluor protease fluorescence, 24 h. AID 651635, 2014; note: nearly all actives have a fitted effect of over 40% in size
ATXN2 expr inh: Primary qHTS for Inhibitors of ATXN expression | hit rate 0.72% among 360,000 | HEK-293 ATXN2-luciferase reporter, luminescence, 24 h | Potency, µM (series often up to 57 µM), for the others: at the highest dose activity change, negative = inhibition, usual class: inhibitors; note: % is set by controls: 0 for no effect and ±100 for the full control effect; nearly all actives have a fitted effect of over 55% in size
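ATXN2-luciferase reporter cells (luciferase flanked by upstream and downstream ATXN2 gene portions) were treated 24 h at 37 °C with compounds at up to 57 uM. SteadyGlo luminescence gave expression; GF-AFC fluorescence gave viability.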
The depositor's hits bear a star; i = inactive; ? = inconclusive; . = no result shown; [ ] = remark or other dose. Calls come from the whole dose curve; as a rule, active = well fitted curve in the direction sought with a large enough effect; inconclusive = small, poorly fitted or top-dose-only effect, or another doubt; inactive = no such curve, though single readings can be large; an effect the other way counts as inactive or inconclusive. Potency is the fitted concentration of half-maximal effect.

SMILES | KB-V1 cytotox | KB-3-1 cytotox | HT1080 IDH1KD tx | HT1080-NT tox | ATXN viability | ATXN2 expr inh
CCOC(=O)c1c(C)c(-c2ccccc2)n(CC(=O)Nc2cc(OC)cc(OC)c2)c1C | i | i | . | . | i | -13%
Cn1nnnc1N=N/C(=N/Nc1ccccc1)c1ccccc1 | ? | i | 7.3µM* | ? | 8.9µM* | 2.5µM*
O=C(c1oc2ccccc2c1N1CCCCC1)N1CCCCC1 | 15µM* | i | -15% | -5% | i | -14%
CCOC(=O)c1c(C)n(-c2ccc(OC)cc2)c2ccc(O)c(CN(C)C)c12 | ? | ? | 21µM* | ? | ? | ?
Cc1ccc2c(c1)[C@H]1[C@H](CO2)[C@H](c2ccccc2)[C@]2(C)C(=O)Nc3cc(F)c(F)cc3C(=O)N12 | i | ? | ? | ? | i | ?
Cc1ccc(S(=O)(=O)c2c(C)cc(C)nc2Cl)cc1 | 13µM* | i | -1% | 0% | i | 0%
Cc1nc(SCC(=O)Nc2ccc(S(=O)(=O)N3CCOCC3)cc2)c2c(C)c(C)sc2n1 | i | 5.8µM* | ? | -9% | i | ?
COc1ccc(C(=O)Nc2ccncc2)cc1[N+](=O)[O-] | i | i | 0% | -2% | i | -1%
O=C1Cc2cc(Cl)ccc2N1 | . | . | . | . | i | 0%
COc1ccc(S(=O)(=O)NCc2cccn2Cc2cccc(C)c2)cc1OC | ? | ? | . | . | i | -1%
COc1cc(/C=C2/CCC/C(=C\c3cc(O)c(OC)c(Cl)c3)C2=O)cc(Cl)c1O | 8.2µM* | ? | 21µM* | ? | . | ?
CCN(C(=O)CSc1nc2scc(-c3ccccc3)c2c(=O)n1C)C1CCS(=O)(=O)C1 (centres undefined) | i | i | 0% | -2%[9.24 µM] | i | 8%
C[C@@]12CCC3[C@@](CC[C@@H]4[C@](C)(C(=O)O)CCC[C@@]34C)(C[C@H]1O)C2 (some centres undefined) | i | i | 0% | 2% | i | .
O=C(Nc1nc2c(F)cc(F)cc2s1)c1ccc([N+](=O)[O-])o1 | i | 10µM* | -2% | -16% | ? | -2%
O=C(CSc1ccc2ccccc2c1)N1CCN(c2ccc(O)cc2)CC1 | i | i | ? | -16% | i | -25%
COc1cc(C(=O)NC2CCCCC2)ccc1OCc1ccc(Cl)cc1Cl | ? | i | 13% | 0% | i | -15%[11.3 µM]
CCCOc1ccc(C(=O)NC(=S)Nc2nc(C)c(C(=O)N(C)C)s2)cc1 | 21µM* | i | -20% | ? | i | 8%
CCC(=O)N(CCC1(C(C)C)CCOC(C)(C)C1)Cc1ccco1 (centres undefined) | i | i | 5% | 6% | i | -1%
O=C(Nc1ccc2c(c1)OCO2)N1CCN(C/C=C/c2ccccc2)CC1 | 21µM* | i | -21% | -4% | i | -11%
COC(=O)c1ccc(COc2cccnc2[N+](=O)[O-])cc1 | i | i | 12% | 12% | i | 25%
Cc1cc(C)n(-c2ccc(C(=O)NCC3Cc4cc(-c5cnccn5)ccc4O3)cc2)n1 (centres undefined) | . | . | . | . | i | .
COc1ccc(-c2nc(CN3CCN(C(=O)c4ccco4)CC3)c(C)o2)c(OC)c1C | . | . | 13% | -3% | i | 1%
Cc1nc(-[n+]2nc(-c3ccncc3)nn2-c2ccccc2)sc1C | ? | ? | 10µM* | 26µM* | 14µM* | ?
O=C1C(=O)N(C2CCN(S(=O)(=O)c3ccc(F)cc3)CC2)CCN1Cc1ccccc1 | i | i | . | . | i | 0%
Cc1ccc2c(Br)cc(Br)c(O)c2n1 | . | . | . | . | ? | 6.3µM*
SMILES | KB-V1 cytotox | KB-3-1 cytotox | HT1080 IDH1KD tx | HT1080-NT tox | ATXN viability | ATXN2 expr inh
CSc1ncc(Cl)c(C(=O)Nc2c(C(=O)c3ccc(C)cc3)oc3ccccc23)n1 | i | i | . | . | i | 7%
Cc1nc(Nc2ccccc2)sc1C(=O)c1ccc(F)cc1 | i | i | -29% | -22% | i | 49%
Cc1c(NC(=O)C(C)OC(=O)c2cc(-c3cccc4ccccc34)nc3ccccc23)c(=O)n(-c2ccccc2)n1C (centres undefined) | 9.2µM* | i | -2% | -7% | i | -4%
CC(=O)N1CCN(S(=O)(=O)c2cccc(C(=O)OCC(=O)N3CC(=O)Nc4ccccc43)c2)CC1 | i | i | -3% | -1% | i | -7%
CO[C@H]1C=CC=C(C)C(=O)NC2=CC(=O)C(NCCN(C)C)=C(C[C@@H](C)C[C@H](OC)[C@@H](O)[C@@H](C)C=C(C)[C@@H]1OC(N)=O)C2=O | . | . | . | . | . | 0.077µM*
CC(=O)Nc1ccc(NC(=O)CCCCCN2C(=O)c3ccccc3C2=O)cc1 | i | i | 4% | 1% | ? | 5%
O=C(O)C1CCN(c2ncc(-c3ccc4c(c3)OCCCO4)s2)CC1 | i | i | . | . | . | .
CCOc1cc(/C=C2\CN(CC)C/C(=C\c3ccc(O)c(OCC)c3)C2=O)ccc1O | ? | ? | 2.9µM* | 2.6µM* | ? | ?
CC(C)CN(C)Cc1c(C(=O)N2CCc3ccccc3C2)nc2ccc(Cl)cn12 | 16µM* | ? | -29% | ? | i | -13%
CCOc1ccc(C(=O)Nc2ccc3nn(-c4ccc(OC)c(Cl)c4)nc3c2)cc1 | i | i | . | . | i | -3%
CC(Oc1ccccc1)C(=O)N1CCc2ccccc2C1 (centres undefined) | i | i | 9% | ? | i | -3%
O=C(NNC(=S)NC1CCCCC1)c1cccc(S(=O)(=O)Nc2ccccc2Cl)c1 | 21µM* | ? | -4% | 3% | i | 1%
